Assay results published in the supplement of paper PMC7556523.
Unmarked numbers belong to inactive results.

Legend:
[1] = tested on: Sporothrix brasiliensis CBS 133006; assay: growth inhibition relative to untreated control; higher = more growth inhibition (more antifungal activity), active = 80 or more; extreme values may be limits of the assay; details: 1 µM; 48 h
Summary of the method: (§1)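 Library compounds at a final 1 μM were incubated with yeast-form cells of the reference isolates (1 x 10^5 CFU/ml) for 48 h at 35°C in 5% CO2. Growth was judged by inverted light microscopy and measured spectrophotometrically in quadruplicate runs. Values give percent growth inhibition relative to untreated cells.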

[2] = tested on: Sporothrix schenckii ATCC 32286; assay: as above; details: 1 µM; 48 h
Summary of the method: as §1

SMILES	growth inhibition [1]	growth inhibition [2] [%]
COc1cccn2c(C(=O)N3CCCCC3)c(C(F)(F)F)nc12	8.75%	5
Cc1cc(C)c2cc(C(=O)NC3CCCCCCC3)[nH]c2c1	6%	6.25
c1cc(C2=NCCN2)cc(-c2cc(-c3ccc(C4=NCCN4)cc3)no2)c1	5.5%	0
CCc1nc2ccc(C(=O)NCc3ccc4c(c3)OCO4)cn2c1N(C)Cc1cccs1	7%	2.75
COc1cc(NC(C)CCCN)c2ncccc2c1 (stereo unspecified)	1%	4.25
Cn1ccnc1CNCCS(=O)(=O)c1cccc(Nc2ccc(-c3cccc(F)c3)cn2)c1	4.25%	0
COc1ccc(C2(C(=O)Nc3ccc(Br)cc3)CCCC2)cc1	59.8%	13
Nc1nccc2ccc(-c3ccc4nccn4c3)cc12	5.5%	13.5
C[C@H]1COc2c(N3CCN(C)CC3)c(F)cc3c(=O)c(C(=O)O)cn1c23	0%	0
CCOc1ccc(-c2nc(CNCCc3ccc(F)cc3)cs2)cc1	3.75%	15.5
CC1=NN(c2nc3ccccc3s2)C(=O)C1Cc1cccc2ccccc12 (stereo unspecified)	17.2%	14.8
CC(Oc1ccccc1)C(=O)Nc1nc(-c2ccccn2)cs1 (stereo unspecified)	18%	0
CC(C)n1ncc2c(C(=O)NCC(c3cccs3)N3CCOCC3)cc(-c3ccccc3)nc21 (stereo unspecified)	2%	12.8
COc1ccccc1OCCCCn1c(C2CC2)nc2ccccc21	7.75%	9.25
N=C(N)c1ccc(OCCCCCOc2ccc(C(=N)N)cc2)cc1	93.5% (active)	72
O=C(Nc1c(O)cccc1-c1nc2c(C(=O)O)cccc2o1)c1cc(-c2ccccc2)on1	38.2%	3.75
COc1cccc2c(C)nc(N=C(N)N)nc12	10%	20.8
COc1nc2ccc(Br)cc2cc1[C@@H](c1ccccc1)[C@@](O)(CCN(C)C)c1cccc2ccccc12	21.5%	17.8
Cc1cc(Nc2ccncc2)n2nc(C)c(-c3ccccc3Cl)c2n1	5%	4.75
CC(C(=O)Nc1ccc2oc(-c3ccncc3)nc2c1)c1ccccc1 (stereo unspecified)	15.2%	0.5
N=C(N)c1ccc(-c2cc(-c3ccccc3)on2)cc1	7%	10.5
Cc1cnc(N2CCN[C@@H](Cc3ccccc3)C2)nc1Oc1ccc(-n2ccnc2)cc1	2.75%	6.5
CN1CCC(c2cc(-c3ccncc3)c(-c3ccc(F)cc3)[nH]2)CC1	9%	10
Cc1nc(-c2ccccn2)nc(NCCc2ccc(S(C)(=O)=O)cc2)c1Cl	13%	0
Cc1ncc(-c2ccnc(Nc3ccc(S(C)(=O)=O)cc3)n2)n1C(C)C	37%	2.5

SMILES	growth inhibition [1]	growth inhibition [2] [%]
CC(=O)N1CCc2cc3nc(C)cc(C)c3cc21	4%	0
COc1cncc(-c2cncc(N3CCN(c4ccncc4)CC3)n2)c1	34.2%	0
COc1ccc(S(=O)(=O)Nc2ccc(CN3CCN(C(=O)c4cccc(C#N)c4)CC3)cc2)cc1	4.25%	7.75
Cc1nc2ccccn2c1C(=O)NCc1ccc(Cl)cc1	14%	16
Cc1[nH]c2ccccc2c1C(c1cccs1)N1CCN(C)CC1 (stereo unspecified)	4.75%	15.2
C[C@H](C(N)=O)N1CCCC[C@H]1c1ccc(OCc2cccc(F)c2)cc1	6.5%	10
c1ccc(Oc2ccc(-c3cc(C4CCOCC4)[nH]n3)cc2)cc1	3%	2.75
CC(C)(C)c1cnc(NC(=O)c2ccccc2O)s1	8%	0
Nc1cccnc1Nc1ccc(Cl)cc1	13.8%	0
CC(C)NCC(=O)Nc1cccc(C(=O)Nc2cccc(C(F)(F)F)c2)c1	11.5%	3.75
O=C(Nc1nc(-c2ccccn2)cs1)C1CC1c1ccccc1F (stereo unspecified)	9.5%	34.2
O=C(c1[nH]nc2c1CCCC2)N1CCN(Cc2ccc3c(c2)OCO3)CC1	9.75%	16.2
c1ccc(Oc2ccc(-c3cncc(-c4ccc5[nH]ccc5c4)n3)cc2)cc1	8%	12.5
CCC(C)NC(=O)c1ccc(NC(=O)C2(c3ccccc3)CCCC2)cc1 (stereo unspecified)	5.5%	4.25
CNC1C(OC2C(OC3C(O)C(O)C(N=C(N)N)C(O)C3N=C(N)N)OC(C)C2(O)C=O)OC(CO)C(O)C1O (stereo unspecified)	6%	0
Nc1ncc(-c2cn[nH]c2)cc1-c1nc2cc(Cl)cnc2[nH]1	12%	11
COc1cc(C2=NCCN2)cc2cc(-c3ccc(C4=NCCN4)cc3)oc12	17%	4.25
CC(C)(C)OC(=O)N1CCN(c2nccc(-c3ccc(-c4ccc(Cl)cc4)s3)n2)CC1	8%	1
O=C(Nc1ccccc1)c1ccc(-c2cc3ccncc3cc2OC2CCNCC2)s1	8.75%	11
Cc1ccc2c(c1C)NC(=O)C21NN=C(c2ccccc2)S1 (stereo unspecified)	7.25%	4.5
Nc1nccc2ccc(Oc3ccncc3)cc12	9.25%	14.2
O=C(c1ccco1)N(CCCn1ccnc1)c1nc2c(Cl)cccc2s1	6%	10.2
CC(c1cc(Cl)cc(Cl)c1)N(C)c1ncc2c(N)nc(N)nc2n1 (stereo unspecified)	11.2%	16.5
CC1(C)Cc2c(c(N3CCOCC3)nc3snc(Br)c23)CO1	4.5%	6.5
Nc1ccc2ncnc(Nc3ccc(OCc4cccc(F)c4)c(Cl)c3)c2c1	12.8%	8.25

SMILES	growth inhibition [1]	growth inhibition [2] [%]
NCCC(O)C(=O)N[C@@H]1C[C@H](N)[C@@H](OC2O[C@H](CN)[C@@H](O)[C@H](O)[C@H]2O)[C@H](O)C1OC1O[C@H](CO)[C@@H](O)[C@H](N)[C@H]1O (stereo partly specified)	9.25%	1
COc1ccc(C2CC(c3cccs3)=NN2C(=O)c2ccco2)cc1OC (stereo unspecified)	0%	18.8
C[C@H](c1ccc2c(c1)CCCC2)N(C)c1ncc2c(N)nc(N)nc2n1	10%	0
O[C@@H](c1cc(C(F)(F)F)nc2c(C(F)(F)F)cccc12)[C@H]1CCCCN1	6%	15.2
Cc1ccc(NC(=O)CC2COc3ccccc3O2)cc1Cl (stereo unspecified)	10%	0
Clc1cccc(C(c2ccc(CN3CCNCC3)cc2)n2ccnc2)c1 (stereo unspecified)	3%	7
Cc1nn2c(O)c3c(nc2c1-c1ccc(F)cc1)CCCC3	7%	6.5
Cc1ccc2[nH]c3c(NCCN(C)C)ncnc3c2c1	2%	0
CCOC(=O)c1c(NC(=O)c2c(F)c(F)c(F)c(F)c2F)sc(C(N)=O)c1C	13.8%	0
CC(C)(CN)c1nc(-c2ccc(Cl)c(O)c2)c(-c2ccnc(N)n2)[nH]1	7%	21.8
CN1CCN(c2cc(-c3ccc(F)cc3)nc(-c3ccncc3)n2)CC1	7%	12.2
Cc1nc(-c2cccc(NCc3ccccc3)c2)[nH]c1C	1.25%	10.2
CC(C)C(C(=O)Nc1ccc(S(=O)(=O)N(C)C)cc1)c1ccc(Cl)cc1 (stereo unspecified)	17.5%	0.5
CCCCCCCCCCCCCCCCOP(=O)([O-])OCC[N+](C)(C)C	24.8%	0
COc1cc(C2=NCCN2)ccc1-c1cn(-c2cccc(C3=NCCN3)c2)nn1	14%	1.25
C[C@@H]1[C@H](O)[C@@H](C)/C=C/C=C/C=C/C=C/C=C/C=C/C=C/[C@H](O[C@@H]2O[C@H](C)[C@@H](O)[C@H](N)[C@@H]2O)C[C@@H]2O[C@](O)(C[C@@H](O)C[C@@H](O)[C@H](O)CC[C@@H](O)C[C@@H](O)CC(=O)O[C@H]1C)C[C@H](O)[C@H]2C(=O)O	24%	16
O=C(C1CCN(c2cc(-n3cccc3)ncn2)CC1)N1CCc2ccccc2C1	6%	10.2
O=C(Nc1ccccc1-c1nc2c(C(=O)O)cccc2o1)c1ccccc1	1%	0
COC(=O)c1c(NC(=O)c2c(F)c(F)c(F)c(F)c2F)sc2c1CCCCC2	13.8%	0.75
c1ccc(-c2nc(NC3CCCCC3)cc(C3CC3)n2)nc1	16.8%	38.2
CN1CCN(c2nccc3nc(-c4ccc(F)c(F)c4)[nH]c23)CC1	0%	0
Cc1cccc(NC(=O)c2cc(S(=O)(=O)N(C)c3ccc(F)cc3)ccc2Cl)n1	4.25%	8.25
O=C(Nc1ccc2c(c1)B(O)OC2)c1ccccc1C(F)(F)F	13.5%	20.5
